For 50 compounds, Potency and activity change % (negative = inhibition) results are on record in PubChem BioAssay (NCATS).

Records with an inconclusive call do not appear. Values without a mark were called inactive. Calls of active or inactive are those of the source. Unless noted, the call rests on the fitted dose curve.

Experiment [1] addresses Peroxisome proliferator-activated receptor delta (Homo sapiens) (UniProt Q03181). Kind of experiment: qHTS assay for small molecule antagonists of peroxisome proliferator-activated receptor delta signaling (AID 588535; active means well fitted inhibition curve with a large enough effect in the signal ratio, with a control signal flat, not every such curve was filed as active; the % refers to the signal ratio). The essentials: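 HEK293T PPAR-delta-UAS-bla cells, 4000/well, 2% charcoal/dextran FBS; 5 h 37 C; cpd titration; 18 h 37 C; CCF4 2 h RT; FI 460/530 nm; Hill fit → IC50, efficacy.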
For orientation: Quantitative high-throughput screening tests each substance at several concentrations.

For experiment [2], the target named is Vitamin D3 receptor (Homo sapiens) (UniProt P11473). Kind of experiment: qHTS assay for small molecule antagonists of vitamin D receptor signaling (AID 588541). Further: potency means the concentration at half of the fitted maximal effect. The method in brief:
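Antagonist-mode beta-lactamase reporter assay: HEK293T VDR-UAS-bla cells were exposed to titrated compound alongside 1-alpha,25-dihydroxyvitamin D3 at 3 nM final for 16 h. Values were normalized to the 50 nM agonist control and DMSO basal, with IC50 and efficacy from Hill equation fits.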

The target in experiment [3] is Thyroid hormone receptor beta (Homo sapiens) (UniProt P10828). The experiment can be described thus: qHTS assay for small molecule antagonists of thyroid hormone receptor beta signaling (AID 588547; active means well fitted inhibition curve with a large enough effect in the signal ratio, with a control signal flat, not every such curve was filed as active; the % refers to the signal ratio;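 further: cells stimulated with 0.4 nM T3 agonist during compound exposure; series mostly up to about 77 µM; on the % scale 0 is the no-effect control and ±100 the full control effect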). The following applies: TR-UAS-bla HEK293, beta-lactamase ratio, antagonist mode, 18 h. The method in brief: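 Inhibition of T3-driven (0.4nM final) beta-lactamase reporter activity was measured over 0.59 nM to 92 uM compound after 18 h at 37 C. The cells were GripTite HEK293 TR-UAS-bla in charcoal/dextran-stripped serum, with CCF4 ratio read-out and IC50 from Hill fits.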

Experiment [4] can be described thus: qHTS assay for small molecule agonists of the antioxidant response element (ARE) signaling pathway (AID 651741; active means well fitted activation curve with a large enough effect in the signal ratio; the % refers to the signal ratio; further: potency means the concentration at half of the fitted maximal effect; on activation: % of control where 0% means no effect). The essentials:
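Quantitative HTS in HepG2 cells stably expressing an ARE-beta-lactamase reporter; 16 h compound exposure at 37 C, followed by 2 h room-temperature incubation with LiveBLAzer B/G FRET substrate and fluorescence measurement.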

Experiment [5] has as its target Bile acid receptor (Homo sapiens) (UniProt Q96RI1). The experiment can be described thus: qHTS assay for small molecule antagonists of farnesoid X receptor signaling (AID 588526). Further: on the % scale 0 is the no-effect control and ±100 the full control effect. The method in brief:
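Beta-lactamase reporter antagonist mode: HEK293T FXR-UAS-bla cells, titrated compound, CDCA stimulation, 16 h 37 C, CCF4 dye 2 h RT. Data normalized to CDCA 50 uM and DMSO; Hill-fit IC50.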

In experiment [6] the target is Retinoic acid receptor RXR-alpha (Homo sapiens) (UniProt P19793). Kind of experiment: qHTS assay for small molecule agonists of retinoid X receptor alpha signaling (AID 588544). Further: potency means the concentration at half of the fitted maximal effect.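 On activation: 0% = DMSO basal wells and 100% = reference agonist.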
Retinoic acid receptor RXR-alpha (Homo sapiens), sequence (P19793 whole entry, looked up): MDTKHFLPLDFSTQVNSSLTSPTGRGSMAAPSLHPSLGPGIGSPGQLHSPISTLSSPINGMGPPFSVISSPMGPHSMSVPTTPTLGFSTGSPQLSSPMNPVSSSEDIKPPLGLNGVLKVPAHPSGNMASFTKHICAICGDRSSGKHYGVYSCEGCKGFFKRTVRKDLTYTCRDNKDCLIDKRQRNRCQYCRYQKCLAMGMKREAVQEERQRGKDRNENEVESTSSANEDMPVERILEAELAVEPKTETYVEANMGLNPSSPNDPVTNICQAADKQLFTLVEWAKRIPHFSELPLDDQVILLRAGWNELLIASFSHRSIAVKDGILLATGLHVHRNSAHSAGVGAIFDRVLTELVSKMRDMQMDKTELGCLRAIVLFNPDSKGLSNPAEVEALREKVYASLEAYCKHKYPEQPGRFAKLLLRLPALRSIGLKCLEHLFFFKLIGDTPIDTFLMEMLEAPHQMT

Peroxisome proliferator-activated receptor delta (Homo sapiens), sequence (Q03181 whole entry, looked up): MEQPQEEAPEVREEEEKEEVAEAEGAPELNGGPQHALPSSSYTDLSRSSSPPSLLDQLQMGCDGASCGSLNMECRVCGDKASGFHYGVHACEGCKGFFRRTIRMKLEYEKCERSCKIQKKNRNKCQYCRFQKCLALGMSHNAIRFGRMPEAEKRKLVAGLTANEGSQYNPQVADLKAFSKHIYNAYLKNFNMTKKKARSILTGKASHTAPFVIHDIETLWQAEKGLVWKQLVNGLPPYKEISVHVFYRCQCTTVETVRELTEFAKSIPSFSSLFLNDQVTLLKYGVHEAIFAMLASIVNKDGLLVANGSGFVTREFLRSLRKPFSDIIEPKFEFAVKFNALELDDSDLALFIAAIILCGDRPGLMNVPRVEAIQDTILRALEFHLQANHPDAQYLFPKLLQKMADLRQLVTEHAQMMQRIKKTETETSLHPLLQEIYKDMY
Bile acid receptor (Homo sapiens), sequence (Q96RI1 whole entry, looked up): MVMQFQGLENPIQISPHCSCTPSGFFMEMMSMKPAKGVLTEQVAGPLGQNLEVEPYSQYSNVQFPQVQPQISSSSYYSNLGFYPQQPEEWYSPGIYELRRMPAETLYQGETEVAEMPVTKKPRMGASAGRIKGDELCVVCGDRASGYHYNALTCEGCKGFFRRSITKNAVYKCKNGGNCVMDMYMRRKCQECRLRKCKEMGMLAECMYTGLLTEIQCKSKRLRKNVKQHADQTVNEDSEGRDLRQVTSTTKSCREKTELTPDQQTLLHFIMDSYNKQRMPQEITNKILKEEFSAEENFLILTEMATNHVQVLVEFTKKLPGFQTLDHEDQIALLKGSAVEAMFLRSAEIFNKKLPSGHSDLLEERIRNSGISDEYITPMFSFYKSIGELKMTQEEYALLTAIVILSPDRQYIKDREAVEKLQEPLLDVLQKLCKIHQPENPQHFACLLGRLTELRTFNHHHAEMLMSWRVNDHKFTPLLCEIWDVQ
Thyroid hormone receptor beta (Homo sapiens), sequence (P10828 whole entry, looked up): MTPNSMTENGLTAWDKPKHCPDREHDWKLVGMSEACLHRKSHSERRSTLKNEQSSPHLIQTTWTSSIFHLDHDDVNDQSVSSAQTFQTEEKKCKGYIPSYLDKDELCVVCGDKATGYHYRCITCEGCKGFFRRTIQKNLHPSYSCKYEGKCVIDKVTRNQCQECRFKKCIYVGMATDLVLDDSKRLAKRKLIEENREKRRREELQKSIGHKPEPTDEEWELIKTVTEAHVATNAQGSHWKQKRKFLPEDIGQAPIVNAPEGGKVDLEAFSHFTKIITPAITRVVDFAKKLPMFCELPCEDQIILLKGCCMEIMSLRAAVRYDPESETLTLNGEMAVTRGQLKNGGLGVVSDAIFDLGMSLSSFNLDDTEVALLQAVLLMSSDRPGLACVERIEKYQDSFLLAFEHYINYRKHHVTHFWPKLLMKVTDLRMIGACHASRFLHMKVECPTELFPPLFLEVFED
Vitamin D3 receptor (Homo sapiens), sequence (P11473 whole entry, looked up): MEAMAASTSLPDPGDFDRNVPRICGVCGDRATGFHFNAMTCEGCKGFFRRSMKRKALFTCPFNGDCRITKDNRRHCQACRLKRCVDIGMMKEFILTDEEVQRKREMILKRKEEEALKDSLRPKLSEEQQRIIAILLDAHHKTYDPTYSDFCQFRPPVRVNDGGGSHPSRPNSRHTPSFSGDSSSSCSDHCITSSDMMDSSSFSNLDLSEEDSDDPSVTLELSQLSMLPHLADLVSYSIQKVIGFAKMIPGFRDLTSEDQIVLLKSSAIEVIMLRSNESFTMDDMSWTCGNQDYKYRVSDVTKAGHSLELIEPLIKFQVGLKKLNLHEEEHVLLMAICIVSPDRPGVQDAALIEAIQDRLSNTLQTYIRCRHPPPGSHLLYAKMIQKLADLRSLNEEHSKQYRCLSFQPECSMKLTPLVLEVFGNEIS

On to `C1CCC2(CCCCO2)OC1`, for which the Potency entry in experiment [1], in experiment [2] and in experiment [4] was “inactive” each time. Also, the activity change % (negative = inhibition) in experiment [3] is 7.84%.
Turning to `CCCCCCCCCCCCCCCO`, the Potency entry in experiment [5], in experiment [1], in experiment [2], in experiment [6] and in experiment [4] was “inactive” each time. Besides, the activity change % (negative = inhibition) in experiment [3] was 4.44%.
For `CO[Si](OC)(OC)c1ccccc1`, the Potency entry in experiment [1], in experiment [2] and in experiment [6] was “inactive” in each case.
As to `CC(C)C(=O)OC(=O)C(C)C`, the Potency result in experiment [1] and in experiment [2] was “inactive” in each case. Further, the activity change % (negative = inhibition) in experiment [3] was 8.71%.
Turning to `COCCOCCOCCO`, the Potency result in experiment [1] and in experiment [6] was “inactive” in each case.
Consider `CC(=O)c1c(C)c([N+](=O)[O-])c(C(C)(C)C)c([N+](=O)[O-])c1C`, for which the Potency result in experiment [1] was “inactive”. For the same compound, the Potency in experiment [6] is 28.2 µM (active).
For the compound `CCOC(=O)NCCOc1ccc(Oc2ccccc2)cc1`, the Potency entry in experiment [5], in experiment [1] and in experiment [2] was “inactive” each time. In addition, the Potency in experiment [4] is 30.6 µM (active).
For the compound `CCC(C)OC(=O)N1CCCCC1CCO` (configuration not stated), the Potency entry in experiment [5], in experiment [1], in experiment [2], in experiment [6] and in experiment [4] was “inactive” in each case. The activity change % (negative = inhibition) in experiment [3] was -6.45%.
Take `O=C1CCCCCCCCCCC1`: the Potency entry in experiment [1], in experiment [6] and in experiment [4] was “inactive” each time. Further, the activity change % (negative = inhibition) in experiment [3] is 4.81%.
Take `CCCCC(CC)COC(C)=O` (configuration not stated): the Potency result in experiment [2], in experiment [6] and in experiment [4] was “inactive” each time.
Turning to `CCCCCCCC/C=C\CCCCCCCC(=O)OC`, the Potency entry in experiment [1] and in experiment [2] was “inactive” in each case.
For `CC(C)CCCCOC(=O)c1ccccc1C(=O)OCCCCC(C)C`, the Potency entry in experiment [1] and in experiment [6] was “inactive” throughout.
In the case of `C=CCCCCCCCCCC`, the Potency result in experiment [1], in experiment [6] and in experiment [4] was “inactive” each time.
Consider `CC(COc1ccc(C(C)(C)C)cc1)OS(=O)OCCCl` (configuration not stated), for which the Potency entry in experiment [5] and in experiment [1] was “inactive” in each case. The activity change % (negative = inhibition) in experiment [3] is -14.9%. For the same compound, the Potency in experiment [4] was 27.3 µM (active).
In the case of `CC(C)CCCCCCCCCCCCCCC(=O)O`, in experiment [1], the Potency entry was “inactive”.
Regarding `COc1cc(Cl)c(OC)cc1N`, the Potency entry in experiment [1], in experiment [2] and in experiment [6] was “inactive” in each case.
On to `CCCC/C=C\CCCCCCCCCC=O`, for which the Potency result in experiment [5], in experiment [1], in experiment [2] and in experiment [4] was “inactive” each time.
Consider `COC(OC)(C(=O)c1ccccc1)c1ccccc1`, for which the Potency result in experiment [1], in experiment [2], in experiment [6] and in experiment [4] was “inactive” in each case. Further, the activity change % (negative = inhibition) in experiment [3] is -4.01%.
On to `C=CCOc1nc(OCC=C)nc(OCC=C)n1`, for which the Potency result in experiment [1], in experiment [2] and in experiment [6] was “inactive” in each case. The activity change % (negative = inhibition) in experiment [3] is 11.9%.
As for `CCOCCOCCOCCO`, the Potency result in experiment [5], in experiment [2] and in experiment [4] was “inactive” in each case. Also, the activity change % (negative = inhibition) in experiment [3] is 8.91%.
Turning to `CC1=CC(=O)CC(C)(C)C1`, the Potency entry in experiment [1] was “inactive”.
Turning to `Cc1ccc2c(c1)C(=O)OC2=O`, the Potency entry in experiment [1], in experiment [2], in experiment [6] and in experiment [4] was “inactive” in each case. The activity change % (negative = inhibition) in experiment [3] was -5.6%.
For `CCCCCCCCCCCCCCC`, the Potency result in experiment [1] and in experiment [2] was “inactive” each time. In experiment [3], the activity change % (negative = inhibition) is 5.8%.
Turning to `CCCCCCCC/C=C\CCCCCCCCO`, the Potency entry in experiment [1], in experiment [2], in experiment [6] and in experiment [4] was “inactive” in each case. Further, in experiment [3], the activity change % (negative = inhibition) is -5.71%.
As to `CC(C)Nc1nc(N)nc(Cl)n1`, the Potency result in experiment [2], in experiment [6] and in experiment [4] was “inactive” each time.
In the case of `c1ccc2c(c1)ccc1c3ccccc3ccc21`, the Potency result in experiment [5], in experiment [2] and in experiment [6] was “inactive” each time. In addition, the activity change % (negative = inhibition) in experiment [3] is 1.89%.
Turning to `O=C(c1ccccc1)c1ccc(O)c(O)c1O`, the Potency entry in experiment [1], in experiment [2] and in experiment [6] was “inactive” throughout.
Regarding `COCCO`, the Potency entry in experiment [1], in experiment [2], in experiment [6] and in experiment [4] was “inactive” each time.
`CC(C)(N=C=O)c1cccc(C(C)(C)N=C=O)c1`: the Potency result in experiment [2], in experiment [6] and in experiment [4] was “inactive” throughout. Further, the activity change % (negative = inhibition) in experiment [3] is -9.67%.
`C=CC(=O)OCCOc1ccccc1`: in experiment [1], the Potency result was “inactive”. The activity change % (negative = inhibition) in experiment [3] is -3.52%.
For the compound `O=C1CCC(C2CCCCC2)CC1`, the Potency result in experiment [5], in experiment [2] and in experiment [6] was “inactive” in each case.
As to `CCCCCCC(O)CCCCCCCCCCC(=O)OC` (configuration not stated), the Potency entry in experiment [1], in experiment [2], in experiment [6] and in experiment [4] was “inactive” each time. Further, the activity change % (negative = inhibition) in experiment [3] was -2.76%.
For the compound `CCOCCOCCOCC`, the Potency entry in experiment [1] and in experiment [2] was “inactive” in each case. Moreover, the activity change % (negative = inhibition) in experiment [3] was -11.8%.
As to `CCCCCCCCCCCCc1ccccc1`, the Potency entry in experiment [5], in experiment [1], in experiment [2], in experiment [6] and in experiment [4] was “inactive” throughout.
Regarding `CCCCCCCCCC(=O)OC`, the Potency result in experiment [5], in experiment [1] and in experiment [6] was “inactive” in each case.
`CCCCCCCC[Si](OCC)(OCC)OCC`: the Potency result in experiment [1], in experiment [2] and in experiment [4] was “inactive” in each case. Moreover, the activity change % (negative = inhibition) in experiment [3] was 3.89%.
Consider `O=C(Cl)c1cccc(C(=O)Cl)c1`, for which the Potency result in experiment [2], in experiment [6] and in experiment [4] was “inactive” each time. The activity change % (negative = inhibition) in experiment [3] was -4.29%.
As for `CC(C)CC(C)(O)C#CC(C)(O)CC(C)C` (configuration not stated), the Potency entry in experiment [2] and in experiment [4] was “inactive” in each case. Moreover, the activity change % (negative = inhibition) in experiment [3] is 20.8%.
Regarding `CC1(C)C(=O)N(Br)C(=O)N1Cl`, the Potency result in experiment [2] is “inactive”. In addition, the activity change % (negative = inhibition) in experiment [3] was -12%.
Turning to `S=C([S-])NCCNC(=S)[S-].[Mn+2]`, in experiment [3], the activity change % (negative = inhibition) was -12.7%.
For the compound `Oc1ccc(Nc2ccccc2)cc1`, in experiment [3], the activity change % (negative = inhibition) was -3.3%. Moreover, in experiment [4], the Potency was 24.3 µM (active).
Turning to `O=C(Nc1ccccc1)c1cc(Cl)ccc1O`, the Potency result in experiment [2] is “inactive”. In experiment [4], the Potency is 5.45 µM (active).
With `CCCCCCCCCCCCCCN(C)C`, the Potency entry in experiment [2], in experiment [6] and in experiment [4] was “inactive” in each case.
Take `C=CC(=O)OCCOCC(CC)(COCCOC(=O)C=C)COCCOC(=O)C=C`: the values for the Potency in experiment [2] and in experiment [4] were 28.2 µM (active) and 30.6 µM (active), respectively.
Turning to `CCCCC(CC)CN1C(=O)C2C3C=CC(C3)C2C1=O` (configuration not stated), the Potency result in experiment [2] was “inactive”. The activity change % (negative = inhibition) in experiment [3] is 4.69%.
For `CCCOC(=O)NCCCN(C)C`, the Potency result in experiment [2] and in experiment [4] was “inactive” each time. Besides, the activity change % (negative = inhibition) in experiment [3] is 1.87%.
As for `CCCCCOC(=O)COc1cc(N2C(=O)C3=C(CCCC3)C2=O)c(F)cc1Cl`, the Potency entry in experiment [2] was “inactive”. For the same compound, the activity change % (negative = inhibition) in experiment [3] is 4.65%.
Turning to `CN(C)c1ccc(C(c2ccccc2)c2ccc(N(C)C)cc2)cc1`, the activity change % (negative = inhibition) in experiment [3] is 13.2%.
As for `COC(=O)c1ccc(CNS(C)(=O)=O)cc1S(=O)(=O)NC(=O)Nc1nc(OC)cc(OC)n1`, in experiment [2], the Potency result was “inactive”.
Regarding `C=C(C)C(=O)OCCN(C)C`, the Potency entry in experiment [1] and in experiment [2] was “inactive” in each case. In addition, the activity change % (negative = inhibition) in experiment [3] is 5.49%.
